tim23-1 inh: growth inhibitors of tim23-1 mutant yeast; 330,000 compounds, 1.3% hits; S. cerevisiae tim23-1 growth, BacTiter-Glo luminescence, 24 h; inhibition, % at 20 µM;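 active = growth inhibition of the mutant yeast at or above 50%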;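 also: temperature-sensitive mutant grown at 25 °C; plate controls were DMSO-treated mutant yeast for no effect and medium wells lacking yeast for full effect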
tim10-1 inh: tim10-1 yeast growth inhibition; S. cerevisiae tim10-1 ts strain growth, BacTiter-Glo, 24 h; inhibition, % at 20 µM; 330,000 compounds, 2.2% hits; AID 463190;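 active = inhibition of at least 40%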;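 also: mutant grown at 25 °C; 0% = DMSO wells with yeast and 100% = wells holding no yeast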
TIM10 inh: growth inhibitors of TIM10 yeast strain; S. cerevisiae TIM10 strain growth, BacTiter-Glo luminescence, 24 h; inhibition, % at 10 µM; 330,000 compounds, 1.4% hits; AID 463195;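 active = inhibition of 40% or more at the single tested concentration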;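 also: wild-type TIM10 isogenic control strain grown at permissive 25 °C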
Yeast superoxide: lowers age-related superoxide in aged yeast cells. S. cerevisiae aged cells, superoxide DHE fluorescence; stronger effect = lower value. superoxide response (% of plate mean), % at 10 µM. 330,000 compounds, 0.18% hits;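 active = superoxide response under a set limit, about three screen SD below normal, cut at about 65% in these data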;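 also: yeast aged for seven days with compound at 30 °C before DHE staining; 100% = average MFI of all compound-treated wells on the plate with controls excluded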
NLRP3 yeast inh: blocks the NALP3 inflammasome reconstituted in yeast. Yeast reconstituted NLRP3/ASC/caspase-1, beta-gal luminescence, 24 h. inhibition, % at 10 µM. 330,000 compounds, 0.39% hits. AID 2825;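 active = inhibition of 50% or more; inactive = inhibition below 50%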;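 also: plate controls were induced DMSO wells for no effect and uninduced yeast grown without galactose for full effect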
tim23-1 confirm: confirmation of tim23-1 mutant yeast growth inhibitors | AID 463218 | 4,400 compounds, 83% hits | S. cerevisiae tim23-1 growth, BacTiter-Glo luminescence, 24 h | inhibition, % at 20 µM | shares compounds with tim23-1 inh;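 active = inhibition above about 39% in either of two replicate wells at 20 µM, limit read from the data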;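 also: temperature-sensitive tim23-1 mutant grown at 25 °C; 0% = DMSO wells with yeast and 100% = medium wells without yeast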
* = called active by the depositor; / = no result shown. Hits are enriched below; roughly 3.8% of the tested compounds scored in any of these assays.

SMILES	tim23-1 inh	tim10-1 inh	TIM10 inh	Yeast superoxide	NLRP3 yeast inh	tim23-1 confirm
CCOC(=O)C1CCCN(C2CC(=O)N(c3ccccc3)C2=O)C1 (stereo unspecified)	24.5	34.4	4.0	100.2	16.6	/
COc1ccc(Cn2c(C)nc([N+](=O)[O-])c2SCC(=O)O)cc1[N+](=O)[O-]	54.8*	3.0	-9.7	85.5	23.1	4.5
O=C(CCn1cnc2ccccc2c1=O)Nc1cccc(Cl)c1Cl	4.3	-23.1	-8.6	88.4	5.3	/
CCN(CC)c1ccc(NC(=O)c2ccccc2Br)cc1S(=O)(=O)Nc1ccccc1OC	50.4*	13.8	15.3	94.8	9.2	86.4*
COC(=O)c1cc(NC(=O)c2cccc([N+](=O)[O-])c2C)ccc1Cl	24.6	28.6	36.9	89.0	2.3	/
CCc1c(C)nc2cc(-c3ccc(OC)c(OC)c3)nn2c1NCC1CC1	68.5*	33.1	13.6	102.0	23.5	45.9*
Nn1cnnc1N/N=C/c1cc(Br)cc(Br)c1O	56.8*	4.4	39.1	96.0	49.8	60.1*
COc1cc2cnc(-c3ccccc3)cc2cc1OC	51.7*	-7.8	7.7	77.5	46.5	44.5*
O=[N+]([O-])/C(C(Cl)=C(Cl)Cl)=C(\Nc1ccc(F)cc1)n1cncn1	75.3*	38.3	34.9	117.5	8.4	19.9
CC[C@@H]1C(c2ccc(F)cc2)=NN(c2ccc(Br)cc2)[C@H]1C(=O)N1CCOC1=O	57.8*	27.4	20.2	119.2	/	43.5*
Cc1ccc(N=Cc2cc(Cl)cc(Cl)c2O)nc1	66.0*	8.5	10.4	109.5	5.4	75.9*
CC(C)n1ncc2c(C(=O)N3CCN(c4ccc(F)cc4)CC3)cc(-c3ccccc3)nc21	11.6	13.3	8.9	100.8	24.0	/
COc1c(Br)cc(/C=N/n2c(-c3ccccc3)n[nH]c2=S)c(O)c1Br	62.2*	26.4	36.8	94.7	16.0	60.3*
COc1cccc(N2CC(NC(=O)C(=O)c3c[nH]c4ccccc34)CC2=O)c1 (stereo unspecified)	18.3	12.9	11.3	115.8	15.3	/
O=C(NCCc1ccccc1)c1cccc2c1C(=O)N(C1CCCCC1)C2	50.6*	26.0	24.4	93.8	12.3	39.4
CCN(CC)c1ccc(/C=N/NC(=O)OC)c(O)c1	59.2*	15.7	26.2	68.3	48.7	36.1
Cn1c(SCc2ccc(Br)cc2)nnc1-c1ccccn1	52.4*	25.1	13.3	107.0	32.4	11.2
COc1cccc(Nc2nc3ccc(OC)cc3s2)c1	61.2*	18.1	37.1	86.4	25.6	57.2*
CCCCc1ccc(NC(=S)Nc2cccnc2)cc1	22.7	35.9	15.4	102.8	10.6	/
Cc1ccc(C(=O)N2CCSC2=S)cc1	56.0*	29.8	14.5	80.6	-6.2	51.4*
COc1ccc(C(=O)NNC(=O)c2ccc(S(=O)(=O)N3CCOCC3)cc2)cc1	11.4	3.0	-2.8	87.8	-1.5	/
CCCn1c(SCC(=O)N2CCN(S(=O)(=O)c3ccc(Cl)cc3)CC2)n[nH]c1=O	57.9*	5.9	2.0	103.7	-5.7	0.0
O=C(COC(=O)c1cnccn1)c1ccc(-c2ccccc2)cc1	13.1	8.4	-7.1	89.9	-1.2	/
CCN(CC)c1ccc(/C=C2/C(=O)ON=C2C)cc1	55.8*	31.8	17.5	95.7	10.8	60.4*
CCn1c(/C=N/c2nc3ccccc3n2C)nc2ccccc21	55.9*	31.4	18.1	120.3	-8.1	42.1*
SMILES	tim23-1 inh	tim10-1 inh	TIM10 inh	Yeast superoxide	NLRP3 yeast inh	tim23-1 confirm
c1ccc2c3c([nH]c2c1)-c1[nH]ncc1CC3	60.7*	12.8	2.6	113.6	23.7	37.8
Cc1nc2ccccn2c1C(=O)N/N=C/c1ccccc1	10.8	12.3	-9.7	107.4	-0.8	/
CCOC(=O)[C@H]1[C@H]2COc3ccc(OC)cc3[C@@H]2N2C(=O)[C@H](C)NC(=O)[C@@]12C	5.9	-7.2	-4.3	104.8	5.3	/
Cc1cccc(C2c3[nH]c4ccccc4c3CCN2C(=O)Cc2n[nH]c(C)n2)n1 (stereo unspecified)	6.5	-16.6	-22.7	103.2	4.7	/
COc1cccc(CNC(=S)Nc2ccc(Cl)cc2C)c1	40.0	6.1	8.8	81.4	28.4	/
NC(=O)CN1CCN(c2nc(-c3ccc(F)cc3)cs2)CC1	3.1	17.8	1.3	109.9	7.9	/
Cc1ccc(N2C(=O)CC(N3CCN(C)CC3)C2=O)cc1 (stereo unspecified)	14.4	8.6	1.3	/	6.4	/
Cc1cccc(C(=O)Nc2ccc(C(=O)/C=C/c3ccncc3)cc2)c1	62.4*	33.7	25.9	102.4	22.7	59.3*
c1ccc(-c2ccnc3nc(N4CCN(c5ccccc5)CC4)nn23)cc1	51.4*	17.0	30.1	104.8	15.6	37.0
CNC(=S)N/N=C/c1ccc(-c2ccc(C(=O)O)cc2)o1	50.2*	30.7	27.6	77.4	1.8	43.6*
CCOC(=O)c1cnc(N2CCN(c3ccccc3)CC2)[nH]c1=O	22.1	2.3	9.6	/	14.8	/
CCSc1nnc(NC(=O)c2nn(C(C)C)c(=O)c3ccccc23)s1	56.6*	32.4	22.7	100.9	-15.7	37.1*
C/C(=C\C(=O)c1ccc(C)cc1)Nc1cccc(O)c1	50.5*	2.5	-2.5	105.5	33.9	34.0
CCOc1ncccc1C(=O)NNC(=O)c1csc(N2CCOCC2)n1	-2.5	7.9	1.4	88.7	19.5	/
COc1ccc(Cl)cc1C(=O)Nc1ccc(S(=O)(=O)N2CCCC2)cc1	0.2	11.5	7.3	95.6	1.6	/
Cc1onc(-c2ccccc2)c1C(=O)N1CCCC(C(F)(F)F)C1 (stereo unspecified)	15.6	15.0	8.8	110.9	21.3	/
O=C(CN1CCc2cc3c(cc2C1)OCCCO3)Nc1cccc(Br)c1	59.5*	39.2	-1.4	90.7	3.2	73.8*
Cc1cccn2c(=O)c(/C=C(\C#N)C(=O)NCc3ccco3)c(N3CCCCCC3)nc12	53.4*	31.1	16.8	104.6	5.4	47.9*
Cc1ccc(/C=N/n2c(COc3ccccc3)n[nH]c2=S)cc1	52.8*	21.2	35.7	117.7	40.3	27.5
CSc1nnc2n(Cc3ccccc3)c(=O)c3c4c(sc3n12)COC(C(C)C)C4 (stereo unspecified)	7.8	10.7	7.7	112.8	11.9	/
CCC(C)(C)C1CCc2[nH]nc(C(=O)NC(C)C)c2C1 (stereo unspecified)	53.4*	36.1	22.1	101.3	9.2	53.0*
c1ccc(CC(Nc2ccccn2)c2ccccc2)cc1 (stereo unspecified)	52.0*	35.4	38.4	76.7	19.6	41.0*
O=C(c1ccc(-c2ccccc2)cc1)c1ccc([N+](=O)[O-])cc1	2.3	-2.5	1.2	86.0	-2.0	/
CCc1nnc(NC(=O)CSc2nc3c(cc2C#N)CCC3)s1	93.8*	5.9	-9.0	96.5	14.6	5.5
CC(=O)N[C@@H](Cc1c[nH]c2ccccc12)C(=O)NC1CC1	5.2	20.5	-8.2	101.5	13.1	/
CC(=O)NC12CC3CC(C1)CC(C(=O)Nc1nc4ccc(F)cc4s1)(C3)C2	21.5	36.5	16.1	104.1	10.2	/
CCc1noc(C)c1C(=O)OCC(=O)N(C)c1c(N)n(Cc2ccccc2)c(=O)[nH]c1=O	7.0	2.2	2.1	108.5	3.2	/
COc1cccc(/C=N\n2c(C)nnc2C)c1OC	8.0	1.0	4.8	90.3	13.2	/
